According to PubChem BioAssay AID1159580 (chemical genetic matrix, 2015):
Among all 5,500 compounds or so, about 2,000 (36%) were called active. Another 18% or so got no clear call; they are omitted. No stated cut-off is given here; in the data, active means normalized growth mostly below about 0.91 (no sharp cut-off); inconclusive means no clear call, values can overlap the other calls; inactive means mostly above about 0.92. Some of the results follow.

Assay: chemical genetic growth profiling, strain panel (AID 1159580);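 further: tested at 20 µM; growth read once vehicle control cultures reached saturation at 30 °C; 1 = growth at the plate median or of vehicle wells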
Settings: S. cerevisiae deletion strains, growth OD

Measured: normalized growth

CC(=O)c1c(O)cc(O)cc1O
inactive: locus YAL021C, strain ccr4, stronger effect = lower value 1.04 | locus YAL026C, strain drs2, stronger effect = lower value 0.987 | locus YAL030W, strain snc1, stronger effect = lower value 0.981 | locus YBL061C, strain skt5, stronger effect = lower value 0.985 | locus YBR009C, strain hhf1, stronger effect = lower value 1.02 | locus YBR023C, strain chs3, stronger effect = lower value 0.995 | locus YBR171W, strain sec66, stronger effect = lower value 0.964 | locus YBR231C, strain swc5, stronger effect = lower value 0.947 | locus YBR279W, strain paf1, stronger effect = lower value 0.991 | locus YCL011C, strain gbp2, stronger effect = lower value 0.978 | locus YCL016C, strain dcc1, stronger effect = lower value 1.03 | locus YCL061C, strain MRC1, stronger effect = lower value 1 | locus YCL069W, strain vba3, stronger effect = lower value 0.949 | locus YCR088W, strain abp1, stronger effect = lower value 0.967 | locus YDL005C, strain med2, stronger effect = lower value 0.97 | locus YDL040C, strain nat1, stronger effect = lower value 0.973 | locus YDR001C, strain nth1, stronger effect = lower value 0.981 | locus YDR069C, strain doa4, stronger effect = lower value 0.937 | locus YDR137W, strain rgp1, stronger effect = lower value 1.01 | locus YDR159W, strain sac3, stronger effect = lower value 0.967 | locus YDR195W, strain ref2 0.914 | locus YDR297W, strain sur2, stronger effect = lower value 0.982 | locus YDR334W, strain swr1, stronger effect = lower value 0.96 | locus YDR335W, strain msn5, stronger effect = lower value 0.973 | locus YDR392W, strain spt3, stronger effect = lower value 0.952 | locus YEL003W, strain gim4, stronger effect = lower value 0.979 | locus YEL037C, strain rad23, stronger effect = lower value 0.974 | locus YEL061C, strain CIN8 (second series), stronger effect = lower value 0.961 | locus YER015W, strain faa2, stronger effect = lower value 0.988 | locus YER016W, strain bim1, stronger effect = lower value 0.972 | locus YER111C, strain swi4, stronger effect = lower value 0.975 | locus YER155C, strain BEM2 (second series), stronger effect = lower value 0.969 | locus YFR010W, strain ubp6, stronger effect = lower value 0.948 | locus YGL167C, strain pmr1, stronger effect = lower value 0.992 | locus YGL173C, strain kem1, stronger effect = lower value 0.993 | locus YGL227W, strain vid30, stronger effect = lower value 0.968 | locus YGL240W, strain doc1, stronger effect = lower value 0.981 | locus YGL253W, strain hxk2, stronger effect = lower value 0.938 | locus YHR013C, strain ard1, stronger effect = lower value 0.985 | locus YHR027C, strain rpn1, stronger effect = lower value 0.997 | locus YHR030C, strain SLT2, stronger effect = lower value 0.986 | locus YHR079C, strain IRE1, stronger effect = lower value 0.974 | locus YHR142W, strain chs7, stronger effect = lower value 0.988 | locus YJL092W, strain hpr5, stronger effect = lower value 0.978 | locus YJL095W, strain BCK1 (second series), stronger effect = lower value 0.981 | locus YJL095W, strain BCK1, stronger effect = lower value 0.992 | locus YJL115W, strain asf1, stronger effect = lower value 0.999 | locus YJL129C, strain trk1, stronger effect = lower value 0.977 | locus YJL154C, strain vps35, stronger effect = lower value 0.973 | locus YJL164C, strain tpk1, stronger effect = lower value 1.02 | locus YJL166W, strain qcr8, stronger effect = lower value 0.989 | locus YJL187C, strain SWE1, stronger effect = lower value 0.99 | locus YJR066W, strain TOR1, stronger effect = lower value 0.952 | locus YKL160W, strain elf1, stronger effect = lower value 1.03 | locus YKR026C, strain gcn3, stronger effect = lower value 0.948 | locus YKR091W, strain srl3, stronger effect = lower value 0.988 | locus YLL001W, strain dnm1, stronger effect = lower value 0.978 | locus YLL026W, stronger effect = lower value 0.998 | locus YLL041C, strain sdh2, stronger effect = lower value 0.983 | locus YLR027C, strain aat2, stronger effect = lower value 0.993 | locus YLR113W, strain HOG1, stronger effect = lower value 0.97 | locus YLR221C, strain rsa3, stronger effect = lower value 0.955 | locus YLR258W, strain gsy2, stronger effect = lower value 0.989 | locus YLR262C, strain YPT6 (second series), stronger effect = lower value 1.06 | locus YLR320W, strain mms22, stronger effect = lower value 0.978 | locus YLR342W, strain FKS1, stronger effect = lower value 0.978 | locus YLR357W, strain rsc2, stronger effect = lower value 0.982 | locus YLR370C, strain arc18, stronger effect = lower value 0.961 | locus YLR384C, strain iki3, stronger effect = lower value 0.973 | locus YML120C, strain ndi1, stronger effect = lower value 0.998 | locus YMR058W, strain fet3, stronger effect = lower value 0.975 | locus YMR125W, strain sto1, stronger effect = lower value 0.958 | locus YMR129W, stronger effect = lower value 0.978 | locus YMR205C, strain PFK2, stronger effect = lower value 1.03 | locus YMR231W, strain pep5, stronger effect = lower value 0.968 | locus YNL071W, strain lat1, stronger effect = lower value 0.984 | locus YNL183C, strain NPR1, stronger effect = lower value 0.938 | locus YNL209W, strain ssb2, stronger effect = lower value 0.997 | locus YNL248C, strain rpa49, stronger effect = lower value 1.01 | locus YNL322C, strain KRE1 (second series), stronger effect = lower value 0.99 | locus YNR049C, strain mso1, stronger effect = lower value 0.978 | locus YOR001W, strain rrp6, stronger effect = lower value 0.922 | locus YOR070C, strain gyp1, stronger effect = lower value 0.988 | locus YOR080W, strain dia2, stronger effect = lower value 0.962 | locus YOR083W, strain WHI5, stronger effect = lower value 1.03 | locus YOR106W, strain vam3, stronger effect = lower value 1.04 | locus YOR231W, strain MKK1, stronger effect = lower value 0.982 | locus YOR265W, strain rbl2, stronger effect = lower value 0.976 | locus YOR270C, strain vph1, stronger effect = lower value 1.01 | locus YOR290C, strain snf2, stronger effect = lower value 1.03 | locus YPL051W, strain arl3, stronger effect = lower value 0.965 | locus YPL078C, strain atp4, stronger effect = lower value 1.03 | locus YPL106C, strain sse1, stronger effect = lower value 0.958 | locus YPL240C, strain hsp82, stronger effect = lower value 0.979 | locus YPL256C, strain CLN2, stronger effect = lower value 0.973
